Measured values from PubChem BioAssay (EPA / NIEHS).
The source made the active and inactive calls. Rule for the calls: active = hit-call score of the fitted dose curve at least 0.9, where 1 is the maximum; inactive = score below 0.9.

Assays:
Conditions in all cases: mRNA level, 48 h; actives raise or lower the signal
CYP2C8 (gene 1558) = assay: LTEA_HepaRG_CYP2C8: Life Technologies and Expression Analysis (LTEA) Assay for CYP2C8 using HepaRG (AID 2283483)
How it was run: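 CYP2C8 expression measured by TaqMan qRT-PCR and normalized to three housekeeping genes. HepaRG cultures were treated for 48 h with an eight-point half-log series topping at 100 uM, vehicle 0.5% DMSO, duplicates; fitted both directions against DMSO.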

CYP2C9 (gene 1559) = assay: LTEA_HepaRG_CYP2C9: Life Technologies and Expression Analysis (LTEA) Assay for CYP2C9 using HepaRG (AID 2283484)
How it was run: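 CYP2C9 transcript level, quantified by TaqMan qRT-PCR against three housekeeping genes, was fitted bidirectionally relative to 0.5% DMSO. HepaRG cultures were treated 48 h, in duplicate, at eight half-log concentrations topping at 100 uM.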

CYP2E1 (gene 1571) = assay: LTEA_HepaRG_CYP2E1: Life Technologies and Expression Analysis (LTEA) Assay for CYP2E1 using HepaRG (AID 2283485)
How it was run: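 Readout is qRT-PCR of CYP2E1 mRNA, normalized to three housekeeping genes and fitted bidirectionally against 0.5% DMSO. HepaRG cells were dosed 48 h at eight concentrations, highest 100 uM with half-log dilutions.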

CYP4A11 (gene 1579) = assay: LTEA_HepaRG_CYP4A11: Life Technologies and Expression Analysis (LTEA) Assay for CYP4A11 using HepaRG (AID 2283486)
How it was run: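 Differentiated HepaRG cells, serum-free induction medium, exposed 48 h in duplicate to 8-point half-log series from 100 uM in 0.5% DMSO. CYP4A11 mRNA measured by qRT-PCR, normalized to ACTB, GAPDH, POLR2A; bidirectional fit versus DMSO.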

[1] = read-out: DNA damage-inducible transcript 3 (DDIT3), DDIT3 (gene 1649); assay: LTEA_HepaRG_DDIT3: Life Technologies and Expression Analysis (LTEA) Assay for DNA damage-inducible transcript 3 (DDIT3) using HepaRG (AID 2283488)
How it was run: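 Cells are human HepaRG liver cells treated for 48 h with eight half-log concentrations up to 100 uM in 0.5% DMSO. Transcript levels come from qRT-PCR normalized to three housekeeping genes, with activity fitted in both directions relative to vehicle.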

[2] = read-out: Pro-epidermal growth factor (Homo sapiens) (UniProt P01133); assay: LTEA_HepaRG_EGF: Life Technologies and Expression Analysis (LTEA) Assay for Epidermal growth factor (EGF) using HepaRG (AID 2283489)
How it was run: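 Differentiated human HepaRG cells, plated 48 h then switched to serum-free induction medium, were exposed for 48 h to test chemicals (8-point half-log series, top 100 uM, 0.5% DMSO). EGF mRNA was quantified by qRT-PCR, normalized to ACTB, GAPDH, POLR2A.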

[3] = read-out: Early growth response protein 1 (EGR1) transcription factor, EGR1 (gene 1958); assay: LTEA_HepaRG_EGR1: Life Technologies and Expression Analysis (LTEA) Assay for Early growth response protein 1 (EGR1) transcription factor using HepaRG (AID 2283490)
How it was run: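 EGR1 transcript levels quantified by qRT-PCR (Fluidigm arrays) against three housekeeping genes after 48 h chemical exposure of HepaRG cells. Eight-point half-log series topping at 100 uM, 0.5% DMSO vehicle, analyzed for gain or loss.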

[4] = read-out: Ezrin (EZR), EZR (gene 7430); assay: LTEA_HepaRG_EZR: Life Technologies and Expression Analysis (LTEA) Assay for Ezrin (EZR) using HepaRG (AID 2283491)
How it was run: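 Differentiated human HepaRG cells, 48 h after plating, were exposed in serum-free induction medium for 48 hours to eight half-log concentrations up to 100 uM in 0.5% DMSO. EZR mRNA was measured by TaqMan qRT-PCR, normalized to ACTB, GAPDH and POLR2A, and fitted bidirectionally against DMSO.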

[5] = read-out: Cytochrome P450 3A7 (Homo sapiens) (UniProt P24462); assay: LTEA_HepaRG_CYP3A7: Life Technologies and Expression Analysis (LTEA) Assay for CYP3A7 using HepaRG (AID 2283492)
How it was run: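 HepaRG cells plated 48 h, then dosed in serum-free induction medium for 48 h at 8 concentrations (top 100 uM, half-log steps, 0.5% DMSO). CYP3A7 mRNA by qRT-PCR, normalised to ACTB/GAPDH/POLR2A; bidirectional fit versus DMSO.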

[6] = read-out: Cytochrome P450 3A4 (Homo sapiens) (UniProt P08684); assay: LTEA_HepaRG_CYP3A4: Life Technologies and Expression Analysis (LTEA) Assay for CYP3A4 using HepaRG (AID 2283487)
How it was run: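 Differentiated HepaRG cells in serum-free induction medium exposed in duplicate for 48 h to 8 half-log concentrations up to 100 uM in 0.5% DMSO. CYP3A4 mRNA measured by qRT-PCR normalized to ACTB, GAPDH and POLR2A; bidirectional fit versus DMSO.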

Measured: AC50

Chain of Cytochrome P450 3A4 (Homo sapiens) (P08684 whole entry, looked up): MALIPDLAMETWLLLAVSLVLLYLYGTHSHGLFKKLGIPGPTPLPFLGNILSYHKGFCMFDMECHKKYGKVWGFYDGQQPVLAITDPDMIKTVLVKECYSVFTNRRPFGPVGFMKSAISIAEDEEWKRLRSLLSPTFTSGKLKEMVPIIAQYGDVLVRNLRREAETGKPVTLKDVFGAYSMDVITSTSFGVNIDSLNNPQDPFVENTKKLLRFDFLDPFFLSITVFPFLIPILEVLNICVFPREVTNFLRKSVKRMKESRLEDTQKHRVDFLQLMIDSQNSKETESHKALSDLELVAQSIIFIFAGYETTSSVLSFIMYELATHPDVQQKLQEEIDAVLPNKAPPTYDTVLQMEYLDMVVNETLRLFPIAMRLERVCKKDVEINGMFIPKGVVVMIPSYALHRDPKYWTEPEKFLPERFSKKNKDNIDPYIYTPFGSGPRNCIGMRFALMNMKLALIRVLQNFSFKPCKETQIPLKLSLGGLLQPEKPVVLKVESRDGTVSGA
Chain of Cytochrome P450 3A7 (Homo sapiens) (P24462 whole entry, looked up): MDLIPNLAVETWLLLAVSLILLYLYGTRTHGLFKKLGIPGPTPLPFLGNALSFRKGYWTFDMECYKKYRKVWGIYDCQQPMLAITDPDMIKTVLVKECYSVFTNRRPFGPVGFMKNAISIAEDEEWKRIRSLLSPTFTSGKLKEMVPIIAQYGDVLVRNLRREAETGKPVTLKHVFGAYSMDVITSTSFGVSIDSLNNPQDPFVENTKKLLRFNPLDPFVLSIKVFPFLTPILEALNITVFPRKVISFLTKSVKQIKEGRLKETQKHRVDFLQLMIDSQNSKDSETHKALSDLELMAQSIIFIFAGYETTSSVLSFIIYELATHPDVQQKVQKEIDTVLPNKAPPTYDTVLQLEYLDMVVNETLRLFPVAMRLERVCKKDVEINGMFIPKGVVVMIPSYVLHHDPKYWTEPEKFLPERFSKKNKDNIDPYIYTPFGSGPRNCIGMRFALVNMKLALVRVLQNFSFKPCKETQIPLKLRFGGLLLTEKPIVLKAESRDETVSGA

CCc1cc(C2=C(C(=O)O)N(c3ccccc3C(F)(F)F)S(=O)(=O)c3ccccc32)cc2c1OCO2
inactive: [2] | [4]
active: CYP2C8 (gene 1558) 91.7 µM | CYP2C9 (gene 1559) 86.1 µM | CYP2E1 (gene 1571) 56.8 µM | CYP4A11 (gene 1579) 39.7 µM | [1] 82.1 µM | [3] 9.92 µM | [5] 0.645 µM

CCCCC(CC)COP(=O)(OCC(CC)CCCC)OCC(CC)CCCC (stereo not given)
active: CYP2E1 (gene 1571) 19.3 µM | [6] 5.79 µM | [5] 5.61 µM
inactive: all other assays above

CN(C)CCCN(C)CCCN(C)C
not listed: [6]
inactive: all other assays above

Cc1occc(=O)c1O
not listed: [6]
inactive: all other assays above

CC(C)(O)c1ccc(CNC(=O)c2cccnc2Oc2ccc(F)cc2)cc1
active: CYP2E1 (gene 1571) 37.9 µM | CYP4A11 (gene 1579) 10.2 µM | [6] 8.47 µM | [5] 9.92 µM
inactive: all other assays above

CC(C)NCC(O)c1ccc(O)c(O)c1 (stereo not given)
active: CYP2C9 (gene 1559) 0.175 µM | CYP2E1 (gene 1571) 0.304 µM | [4] 1.8 µM
not listed: [5] | [6]
inactive: all other assays above

CC(C)(C)c1ccccc1
not listed: [6]
inactive: all other assays above

CC1=C(C)S(=O)(=O)CCS1(=O)=O
active: CYP2C9 (gene 1559) 87.7 µM | CYP4A11 (gene 1579) 89.5 µM | [6] 50 µM | [2] 12 µM | [3] 80.6 µM | [5] 72 µM
inactive: CYP2C8 (gene 1558) | CYP2E1 (gene 1571) | [1] | [4]

O=C1OC(c2ccc(O)cc2)(c2ccc(O)cc2)c2ccccc21
active: CYP2C8 (gene 1558) 78.7 µM | CYP2C9 (gene 1559) 82 µM | CYP4A11 (gene 1579) 80.1 µM
not listed: [5] | [6]
inactive: all other assays above

NCCOCCOCCN
not listed: [6]
inactive: all other assays above

CN(C)C(=O)NC1(c2ccccc2)CCN(CCC[C@]2(c3ccc(Cl)c(Cl)c3)CCCN(C(=O)c3ccccc3)C2)CC1
inactive: CYP2C8 (gene 1558) | [2]
active: CYP2C9 (gene 1559) 19.7 µM | CYP2E1 (gene 1571) 17.7 µM | CYP4A11 (gene 1579) 23.6 µM | [1] 18.1 µM | [3] 23.1 µM | [4] 23.4 µM

NC=O
not listed: [6]
inactive: all other assays above

CC(=O)OC1CC(C)OC(C)O1 (stereo not given)
inactive: all assays above

CC1(C)C(=O)NC(=O)N1CO
not listed: [6]
inactive: all other assays above

Cc1ccc(-c2cc(C(F)(F)F)nn2-c2ccc(S(N)(=O)=O)cc2)cc1
active: CYP2E1 (gene 1571) 38.2 µM | CYP4A11 (gene 1579) 6 µM | [1] 68.8 µM
not listed: [5] | [6]
inactive: all other assays above

CCc1nc(N)nc(N)c1-c1ccc(Cl)cc1
inactive: [2] | [3] | [4] | [5]
active: CYP2C8 (gene 1558) 79.6 µM | CYP2C9 (gene 1559) 44.5 µM | CYP2E1 (gene 1571) 26 µM | CYP4A11 (gene 1579) 64.2 µM | [1] 77.8 µM

CC(N)=O
not listed: [6]
inactive: all other assays above

Cc1c(C)c2c(c(C)c1O)CCC(C)(COc1ccc(CC3SC(=O)NC3=O)cc1)O2 (stereo not given)
active: CYP2E1 (gene 1571) 25.6 µM | CYP4A11 (gene 1579) 27.5 µM | [3] 88.3 µM
not listed: [5] | [6]
inactive: all other assays above

CC(C)COC(=O)CCCCC(=O)OCC(C)C
not listed: [6]
inactive: all other assays above

CCCC(=O)O
not listed: [6]
inactive: all other assays above

C=CCc1ccc(OC)c(OC)c1
not listed: [6]
inactive: all other assays above

COc1ccc(OC(F)(F)F)cc1CN[C@H]1CCCN[C@H]1c1ccccc1
active: CYP2C9 (gene 1559) 83.7 µM | CYP2E1 (gene 1571) 16.8 µM | CYP4A11 (gene 1579) 9.12 µM | [1] 72.8 µM | [2] 50 µM | [3] 86.6 µM
inactive: CYP2C8 (gene 1558) | [4] | [5]

CCCCCCCCCCCCCCCCO
active: CYP2E1 (gene 1571) 50 µM | CYP4A11 (gene 1579) 16.8 µM | [4] 0.102 µM
not listed: [6]
inactive: all other assays above

CC(C)c1cccc(C(C)C)c1
not listed: [6]
inactive: all other assays above
